Data from ChEMBL document CHEMBL1961873, “Compounds: GSK PKIS; Assays: Nanosyn kinase panel” (2012).

What was measured:
[1] = target: Leukocyte tyrosine kinase receptor (Homo sapiens) (UniProt P29376); conditions: at 1 µM;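 also: each value is the mean inhibition of LTK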
[2] = target: Tyrosine-protein kinase Lyn (Homo sapiens) (UniProt P07948); conditions: at 0.1 µM
[3] = target: Tyrosine-protein kinase Lyn (Homo sapiens) (UniProt P07948); conditions: at 1 µM
[4] = target: Tyrosine-protein kinase Lyn (Homo sapiens) (UniProt P07948); conditions: at 0.1 µM; remark: listed apart in the source
[5] = target: Tyrosine-protein kinase Lyn (Homo sapiens) (UniProt P07948); conditions: at 1 µM; remark: listed apart in the source
[6] = target: T1, Tyrosine-protein kinase Mer (Homo sapiens) (UniProt Q12866); conditions: at 0.1 µM
T1 sequence (whole entry): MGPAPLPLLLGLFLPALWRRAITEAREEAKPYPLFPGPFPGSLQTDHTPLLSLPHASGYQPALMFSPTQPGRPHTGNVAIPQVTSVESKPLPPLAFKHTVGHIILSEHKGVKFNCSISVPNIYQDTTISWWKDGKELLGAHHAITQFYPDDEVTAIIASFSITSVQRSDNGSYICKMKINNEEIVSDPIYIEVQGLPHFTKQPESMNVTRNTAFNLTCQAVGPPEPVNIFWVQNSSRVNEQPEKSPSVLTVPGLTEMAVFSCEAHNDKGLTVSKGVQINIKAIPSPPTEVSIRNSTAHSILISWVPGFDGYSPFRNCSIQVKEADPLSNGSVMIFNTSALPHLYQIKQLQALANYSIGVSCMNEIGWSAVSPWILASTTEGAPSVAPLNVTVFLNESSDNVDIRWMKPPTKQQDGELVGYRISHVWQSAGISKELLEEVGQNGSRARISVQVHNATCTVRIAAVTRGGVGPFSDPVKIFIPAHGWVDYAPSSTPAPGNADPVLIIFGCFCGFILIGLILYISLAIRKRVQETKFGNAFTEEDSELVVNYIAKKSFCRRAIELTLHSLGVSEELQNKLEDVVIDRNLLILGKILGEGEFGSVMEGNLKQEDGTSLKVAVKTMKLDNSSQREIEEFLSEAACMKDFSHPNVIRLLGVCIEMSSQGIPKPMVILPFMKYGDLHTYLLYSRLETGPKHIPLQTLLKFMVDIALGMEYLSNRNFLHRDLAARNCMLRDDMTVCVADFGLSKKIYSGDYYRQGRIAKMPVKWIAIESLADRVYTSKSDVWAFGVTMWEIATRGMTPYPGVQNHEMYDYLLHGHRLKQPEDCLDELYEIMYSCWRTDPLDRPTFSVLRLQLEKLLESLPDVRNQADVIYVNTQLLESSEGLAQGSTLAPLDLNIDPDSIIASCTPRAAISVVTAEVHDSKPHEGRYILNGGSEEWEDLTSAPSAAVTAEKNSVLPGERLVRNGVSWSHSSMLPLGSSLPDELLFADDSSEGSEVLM

[7] = target: T1, Tyrosine-protein kinase Mer (Homo sapiens); conditions: at 1 µM
[8] = target: Hepatocyte growth factor receptor (Homo sapiens) (UniProt P08581); conditions: at 0.1 µM
Chain of Hepatocyte growth factor receptor (Homo sapiens) (P08581 whole entry): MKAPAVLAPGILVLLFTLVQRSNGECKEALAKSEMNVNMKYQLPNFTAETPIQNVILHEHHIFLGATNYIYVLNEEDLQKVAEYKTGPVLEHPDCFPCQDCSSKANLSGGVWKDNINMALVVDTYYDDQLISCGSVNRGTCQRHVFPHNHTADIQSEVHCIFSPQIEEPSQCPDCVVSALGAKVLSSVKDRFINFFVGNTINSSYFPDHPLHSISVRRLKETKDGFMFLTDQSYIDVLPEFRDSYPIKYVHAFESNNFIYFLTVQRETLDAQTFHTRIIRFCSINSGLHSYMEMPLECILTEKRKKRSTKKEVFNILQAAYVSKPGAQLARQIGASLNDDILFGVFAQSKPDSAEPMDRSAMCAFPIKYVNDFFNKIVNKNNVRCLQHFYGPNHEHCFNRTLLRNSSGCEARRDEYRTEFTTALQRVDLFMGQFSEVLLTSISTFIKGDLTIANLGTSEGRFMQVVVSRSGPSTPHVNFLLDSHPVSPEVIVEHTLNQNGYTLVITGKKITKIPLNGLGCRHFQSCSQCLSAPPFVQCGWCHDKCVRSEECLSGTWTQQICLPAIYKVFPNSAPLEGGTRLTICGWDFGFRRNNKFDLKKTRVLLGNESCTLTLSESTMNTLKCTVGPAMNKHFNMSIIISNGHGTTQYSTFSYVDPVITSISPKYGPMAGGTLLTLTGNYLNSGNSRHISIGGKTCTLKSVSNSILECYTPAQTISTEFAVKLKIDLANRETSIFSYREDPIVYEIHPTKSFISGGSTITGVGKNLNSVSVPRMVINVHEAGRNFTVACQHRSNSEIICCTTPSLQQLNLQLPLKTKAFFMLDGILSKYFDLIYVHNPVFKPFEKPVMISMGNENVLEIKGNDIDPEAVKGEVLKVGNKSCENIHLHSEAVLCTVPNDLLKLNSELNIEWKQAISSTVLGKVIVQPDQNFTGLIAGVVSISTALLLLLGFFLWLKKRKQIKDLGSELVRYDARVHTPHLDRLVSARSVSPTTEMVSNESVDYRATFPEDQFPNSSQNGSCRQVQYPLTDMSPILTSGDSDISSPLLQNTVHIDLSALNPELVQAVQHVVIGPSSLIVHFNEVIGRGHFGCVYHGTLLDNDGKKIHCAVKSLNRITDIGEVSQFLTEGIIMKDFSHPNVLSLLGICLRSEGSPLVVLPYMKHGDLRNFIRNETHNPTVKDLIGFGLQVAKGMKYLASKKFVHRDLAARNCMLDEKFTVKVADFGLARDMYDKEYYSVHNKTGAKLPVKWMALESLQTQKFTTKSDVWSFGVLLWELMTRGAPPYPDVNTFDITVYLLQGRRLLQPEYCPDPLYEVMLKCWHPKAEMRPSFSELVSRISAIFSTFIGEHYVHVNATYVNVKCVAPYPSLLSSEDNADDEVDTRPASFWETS

[9] = target: Hepatocyte growth factor receptor (Homo sapiens) (UniProt P08581); conditions: at 1 µM
[10] = target: T2, Muscle, skeletal receptor tyrosine-protein kinase (Homo sapiens) (UniProt O15146); conditions: at 0.1 µM
T2 sequence (whole entry): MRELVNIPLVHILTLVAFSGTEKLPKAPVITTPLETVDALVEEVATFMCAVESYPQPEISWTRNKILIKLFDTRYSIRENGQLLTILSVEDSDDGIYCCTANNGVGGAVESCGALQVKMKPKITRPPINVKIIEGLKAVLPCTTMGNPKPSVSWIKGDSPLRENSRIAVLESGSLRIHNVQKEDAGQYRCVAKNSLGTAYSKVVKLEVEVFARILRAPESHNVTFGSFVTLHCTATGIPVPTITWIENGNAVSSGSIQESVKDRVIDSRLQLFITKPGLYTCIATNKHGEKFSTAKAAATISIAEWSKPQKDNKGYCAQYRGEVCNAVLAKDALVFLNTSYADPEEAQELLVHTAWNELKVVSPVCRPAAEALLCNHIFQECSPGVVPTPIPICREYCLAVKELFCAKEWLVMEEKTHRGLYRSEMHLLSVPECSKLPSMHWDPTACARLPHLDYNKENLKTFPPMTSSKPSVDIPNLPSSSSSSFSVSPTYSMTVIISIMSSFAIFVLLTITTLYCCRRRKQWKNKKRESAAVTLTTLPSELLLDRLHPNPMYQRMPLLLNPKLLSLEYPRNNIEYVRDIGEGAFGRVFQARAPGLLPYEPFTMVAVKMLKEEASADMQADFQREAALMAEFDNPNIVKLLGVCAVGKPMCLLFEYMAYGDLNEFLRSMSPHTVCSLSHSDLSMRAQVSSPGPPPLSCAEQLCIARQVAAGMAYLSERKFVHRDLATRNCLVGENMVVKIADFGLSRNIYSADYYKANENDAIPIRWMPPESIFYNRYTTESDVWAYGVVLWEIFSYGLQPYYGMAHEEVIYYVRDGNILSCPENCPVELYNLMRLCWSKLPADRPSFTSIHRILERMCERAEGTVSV

[11] = target: T2, Muscle, skeletal receptor tyrosine-protein kinase (Homo sapiens); conditions: at 1 µM
[12] = target: Platelet-derived growth factor receptor alpha (Homo sapiens) (UniProt P16234); conditions: at 0.1 µM
Chain of Platelet-derived growth factor receptor alpha (Homo sapiens) (P16234 whole entry): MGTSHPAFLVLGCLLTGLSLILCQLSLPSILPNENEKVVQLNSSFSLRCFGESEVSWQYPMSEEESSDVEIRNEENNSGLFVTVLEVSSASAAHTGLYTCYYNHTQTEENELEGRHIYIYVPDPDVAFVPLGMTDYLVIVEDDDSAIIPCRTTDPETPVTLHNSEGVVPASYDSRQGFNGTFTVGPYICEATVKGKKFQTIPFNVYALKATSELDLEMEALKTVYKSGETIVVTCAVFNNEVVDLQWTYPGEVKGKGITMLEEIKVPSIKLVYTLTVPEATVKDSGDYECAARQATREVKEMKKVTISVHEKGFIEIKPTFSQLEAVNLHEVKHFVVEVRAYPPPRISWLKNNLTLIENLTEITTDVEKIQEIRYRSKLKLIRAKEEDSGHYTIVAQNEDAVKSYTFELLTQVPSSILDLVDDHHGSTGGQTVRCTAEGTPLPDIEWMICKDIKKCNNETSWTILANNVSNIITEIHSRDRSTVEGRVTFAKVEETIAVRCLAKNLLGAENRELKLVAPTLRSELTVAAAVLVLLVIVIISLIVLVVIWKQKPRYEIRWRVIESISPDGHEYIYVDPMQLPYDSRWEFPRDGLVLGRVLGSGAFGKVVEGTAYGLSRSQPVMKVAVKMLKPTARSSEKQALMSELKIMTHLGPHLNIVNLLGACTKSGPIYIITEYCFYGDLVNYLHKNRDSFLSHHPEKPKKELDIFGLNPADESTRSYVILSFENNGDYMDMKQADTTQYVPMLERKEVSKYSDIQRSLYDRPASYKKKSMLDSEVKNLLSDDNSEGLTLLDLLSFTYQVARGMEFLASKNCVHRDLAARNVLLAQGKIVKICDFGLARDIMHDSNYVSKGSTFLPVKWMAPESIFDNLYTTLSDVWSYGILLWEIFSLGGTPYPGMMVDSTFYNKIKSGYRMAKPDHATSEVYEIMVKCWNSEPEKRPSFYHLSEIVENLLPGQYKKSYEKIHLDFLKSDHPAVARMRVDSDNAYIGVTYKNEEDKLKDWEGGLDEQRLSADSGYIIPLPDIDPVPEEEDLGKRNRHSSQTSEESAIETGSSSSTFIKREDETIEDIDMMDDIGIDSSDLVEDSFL

[13] = target: Platelet-derived growth factor receptor alpha (Homo sapiens) (UniProt P16234); conditions: at 1 µM
[14] = system: Platelet-derived growth factor receptor alpha (Homo sapiens), P16234 [D842V]; conditions: at 0.1 µM
Chain of Platelet-derived growth factor receptor alpha (Homo sapiens), P16234 [D842V] (P16234 whole entry D842V): as the sequence (P16234 whole entry) above, with D842V counted along it

[15] = system: Platelet-derived growth factor receptor alpha (Homo sapiens), P16234 [D842V]; conditions: at 1 µM
[16] = system: Platelet-derived growth factor receptor alpha (Homo sapiens), P16234 [T674I]; conditions: at 0.1 µM
Chain of Platelet-derived growth factor receptor alpha (Homo sapiens), P16234 [T674I] (P16234 whole entry T674I): as the sequence (P16234 whole entry) above, with T674I counted along it

[17] = system: Platelet-derived growth factor receptor alpha (Homo sapiens), P16234 [T674I]; conditions: at 1 µM
[18] = system: Platelet-derived growth factor receptor alpha (Homo sapiens), P16234 [V561D]; conditions: at 0.1 µM
[19] = system: Platelet-derived growth factor receptor alpha (Homo sapiens), P16234 [V561D]; conditions: at 1 µM
[20] = target: Platelet-derived growth factor receptor beta (Homo sapiens) (UniProt P09619); conditions: at 0.1 µM;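 also: reported value is the mean percent inhibition of the kinase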

| SMILES | inhibition [1] [%] | inhibition [2] [%] | inhibition [3] [%] | inhibition [4] [%] | inhibition [5] [%] | inhibition [6] [%] | inhibition [7] [%] | inhibition [8] [%] | inhibition [9] [%] | inhibition [10] [%] | inhibition [11] [%] | inhibition [12] [%] | inhibition [13] [%] | inhibition [14] [%] | inhibition [15] [%] | inhibition [16] [%] | inhibition [17] [%] | inhibition [18] [%] | inhibition [19] [%] | inhibition [20] [%] |
| --- | --- | --- | --- | --- | --- | --- | --- | --- | --- | --- | --- | --- | --- | --- | --- | --- | --- | --- | --- | --- |
| Fc1ccc(-c2nn3ncccc3c2-c2ccnc(Nc3ccc4c(c3)OCCO4)n2)cc1 | 5.5 | 32.5 | 78.8 | 26 | 72.7 | 5.86 | 31.5 | 4.89 | 10.7 | 3.02 | 3.55 | 15.1 | 54.8 | 12.1 | 56.1 | 5.87 | 17.9 | 21.9 | 72 | 29.3 |
| COc1cccc(-n2ncc3c(N/N=C/c4ccc(F)cc4)ncnc32)c1 | 3.69 | 19.6 | 48.7 | 14.6 | 43.9 | 3.7 | 5.19 | 2.87 | 16.6 | 3.89 | 9.49 | 15.8 | 42.1 | 9.48 | 45.4 | 9.07 | 29.6 | 8.4 | 37.1 | 12.8 |
| CC(=O)NCc1cccc(C#Cc2cncnc2Nc2ccc(OCc3cccc(F)c3)c(Cl)c2)c1 | 0.67 | -0.07 | -0.62 | -0.59 | -1.18 | 0.61 | 2.93 | 4.9 | 1.83 | -0.6 | 3.72 | 0.56 | 6.14 | 1.48 | 1.63 | 2.23 | 3.66 | 5.19 | 2.8 | 0.9 |
| Fc1ccc(-c2nn3ccccc3c2-c2ccncc2)cc1 | 0.03 | 0.64 | 6.12 | 0.28 | 4.71 | 1.48 | 2.6 | -1.86 | 3.37 | 3.06 | 3.5 | 1.93 | 5.44 | 1.99 | 5.38 | 3.28 | 1.29 | 1.28 | 5.89 | 0.58 |
| COc1ccc2[nH]c3c4[nH]c5ccc(OC)cc5c4c4c(c3c2c1)C(=O)NC4=O | 78.3 | 10.8 | 35.3 | 7.67 | 31.5 | 10.7 | 50.1 | 10.5 | 19.8 | 4.97 | 11.8 | 81.1 | 83.5 | 94.8 | 96.3 | 65.7 | 94.3 | 93.8 | 96.8 | 78.2 |
| CN1CCC(n2cnc(-c3ccc(F)cc3)c2-c2ccnc(N)n2)CC1 | 4.69 | 1.99 | 10.1 | 1.43 | 6.85 | 0.51 | 6.73 | 2.36 | 0.93 | 0.53 | 3.89 | 6.86 | 25.6 | 3.56 | 17.9 | 4.48 | 5.18 | 4.45 | 16.9 | 4.26 |
| COc1cccc(-c2c[nH]c3c(N/N=C/c4ccncc4)ncnc23)c1 | 2.09 | 40.1 | 83.3 | 33.8 | 81.8 | 2.09 | 15.7 | 4.89 | 27.3 | 13.4 | 48.8 | 64 | 82.8 | 72.2 | 94.4 | 21.8 | 82.2 | 59.7 | 93 | 55 |
| COc1cc2c(cc1Nc1nc(Nc3ccsc3C(N)=O)c3cc[nH]c3n1)N(C(=O)CN(C)C)CCC2(C)C | 96.3 | 4.53 | 4.24 | 2.04 | 2.4 | 3.14 | 16.1 | 5.6 | 23.1 | 14.8 | 62.4 | 21.6 | 63.2 | 5.04 | 20.5 | 8.69 | 16.9 | 13.1 | 46.1 | 15.1 |
